HIV RNase H inh-1 – blocks HIV-1 RNase H cleavage of RNA/DNA duplex; actives 1.9% (n = 65,000); RT-RNase H RNA/DNA duplex cleavage, fluorescence; P04585; AID 565; inhibition, % at 10 µM; in the data active means inhibition above about 50%
HIV RNase H inh-2 – confirmation of HIV-1 reverse transcriptase RNase H inhibitors | shares compounds with HIV RNase H inh-1 | Recombinant RT RNase H, fluorescent RNA/DNA duplex cleavage | inhibition, % at 10 µM | actives 39% (n = 1,000); in the data active means inhibition above about 48%; inconclusive means no clear call, values can overlap the other calls
The depositor's hits bear a star; ? = inconclusive. The full list was thinned out, with hits kept by preference.

SMILES | HIV RNase H inh-1 | others
Clc1ccc(-c2nn3c(-c4ccccc4)nnc3s2)cc1 | 22
COc1cccc(C(c2sc3nc(C)nn3c2O)N2CCC3(CC2)OCCO3)c1 (stereo unspecified) | -24
CCN(CC)CCCN1C(=O)c2oc3ccccc3c(=O)c2C1c1cc(OC)ccc1OC (stereo unspecified) | 3
CCOC(=O)c1cc2c(ccn2C)n1CC(=O)N1CCC(Cc2ccccc2)CC1 | -1
O=C(CCCCn1c(=O)c2ccccc2n(Cc2ccc(F)cc2Cl)c1=O)NCc1ccco1 | 7
CSc1nc(NCCOCCO)c2sc3nc(-c4ccco4)c4c(c3c2n1)CCC4 | 70* | HIV RNase H inh-2=42
Cc1ccc(C2NC(=O)c3c(sc4c3CCN(C)C4)N2)o1 (stereo unspecified) | 0
CCOC(=O)CNC(=O)Nc1cc(C(C)(C)C)nn1-c1ccccc1 | -4
CCCc1cc(=O)[nH]c(SCC(=O)NC(=O)c2ccccc2)n1 | 0
O=C1CCCC(O)=C1C(C#Cc1ccccc1)C1=C(O)CCCC1=O | 83* | HIV RNase H inh-2=78*
CCOC(=O)c1sc(NC(=O)CSc2nnc(-c3ccc(OC)cc3)n2CCOC)nc1C | 3
O=C(Nc1ccc(N2CCOCC2)cc1)NC1CCCCC1 | 10
O=C(O)c1ccc2c(c1)N(Cc1ccccc1F)C(=O)c1ccccc1S2=O (stereo unspecified) | -2
COc1ccc(OC)c(C2/C(=C(\O)c3c(C)nc4ccccn34)C(=O)C(=O)N2CCCN(C)C)c1 (stereo unspecified) | -3
O=C1C2C(C(=O)N1c1ccncc1)C1C=CC2C12CC2 (stereo unspecified) | 74* | HIV RNase H inh-2=29
COc1cccc(CSc2nc3sc(C)c(C)c3c(=O)n2Cc2ccco2)c1 | 3
CCOC(=O)c1c(N)sc2c1CCC(C)C2 (stereo unspecified) | 5
C=CCNc1nc(N2CCCCC2)c(C#N)c2c1CN(Cc1ccccc1)CC2 | 8
COc1ccc(C(=O)Nc2nnc(-c3ccccc3)o2)cc1OC | -14
COc1ccc(C(=O)n2nc(-c3ccco3)nc2SC)cc1OC | 17
COc1cc(OC)cc(C(=O)Nc2ccc(-c3nc4ccccc4o3)cc2)c1 | -3
COc1ccc(NC(=O)c2cccc(Cn3cc(Br)cn3)c2)cn1 | -10
Nc1nnc(CCC2CCCCC2)s1 | -21
COc1ccc(OCC(O)CN2C(=O)NC(C)(C)C2=O)cc1 (stereo unspecified) | 2
COc1ccc(N2CSC3=C(C#N)C(c4cc(OC)ccc4OC)CC(=O)N3C2)c(OC)c1 (stereo unspecified) | 86* | HIV RNase H inh-2=67*
SMILES | HIV RNase H inh-1 | others
COc1ccc(CCNC(=O)CN2C(=O)C3(OCCCO3)c3ccccc32)cc1OC | 12
CCCNC(=O)c1c(N)n(-c2cc(OC)cc(OC)c2)c2nc3ccccc3nc12 | 3
COC(=O)c1cc(Br)c(=O)n(Cc2ccc(OC)c(OC)c2)c1 | -5
Cc1cccc(OCc2nnc3n2CCCCC3)c1 | -3
CCC(C)n1ncn(-c2ccc(N3CCN(c4ccc(OCC5COC(Cn6cncn6)(c6ccc(Cl)cc6Cl)O5)cc4)CC3)cc2)c1=O (stereo unspecified) | 73* | HIV RNase H inh-2=37
Cc1ccc(CSc2nc3c(c(=O)[nH]c(=O)n3C)n2CCC(C)C)cc1 | 6
CC1(C)CC(=O)C=C(NCCc2ccc(S(N)(=O)=O)cc2)C1 | -8
COC(=O)c1ccc2c(c1)NC(=O)C(N1CCCCC1)S2 (stereo unspecified) | 4
Cc1c(-c2ccccc2)sc(N)c1C(=O)N1CCOCC1 | 85* | HIV RNase H inh-2=25
CC1(C)CN(O)CCN1O | -4
O=C(CN1C(=O)c2ccccc2S1(=O)=O)NCCSC1CCCCC1 | -11
COC(=O)c1c(C)oc2ccc(NS(=O)(=O)c3cc(OC)ccc3OC)cc12 | -4
COC(=O)C1=C2SC(C)C(=O)N2C(N)=C(C#N)C1c1ccc(OC)c(OC)c1 (stereo unspecified) | 11
Cc1oc2c(O)c(O)ccc2c(=O)c1-c1cnn(-c2ccccc2)c1 | 35
COCCSc1ccccc1C(=O)Nc1nnc(COC)s1 | 21
c1coc(-c2nc3ccccc3nc2-c2ccco2)c1 | 67* | HIV RNase H inh-2=44
CCOC(=O)C1=C(C(C)=O)C(c2cccnc2)C(C#N)=C(N)O1 (stereo unspecified) | 3
CCOCC(=O)Nc1nc2ccc(OCC)cc2s1 | -2
Cc1oc(-c2ccccc2F)nc1CSCC(=O)NCc1ccc2c(c1)OCO2 | -50
Clc1ccccc1-c1nnc2sc(-c3ccc4c(c3)OCO4)nn12 | 92* | HIV RNase H inh-2=?
Cc1ccc(N2C(=O)SC(N(CC(=O)O)c3cccc(C)c3)C2=O)cc1 (stereo unspecified) | 11
COc1ccc(-c2nn3c(COc4ccccc4)nnc3s2)cc1OC | 68* | HIV RNase H inh-2=11
COc1ccccc1-c1nn2c(-c3ccccc3Cl)nnc2s1 | -2
CCOc1ccccc1N1CSC2=C(C#N)C(c3c(OC)ccc4ccccc34)CC(=O)N2C1 (stereo unspecified) | 73* | HIV RNase H inh-2=64*
COC(=O)c1sc(NC(=O)c2ccco2)nc1C | 4
CCN1CCN(C(c2cccc(OC)c2)c2sc3nc(C)nn3c2O)CC1 (stereo unspecified) | -28
O=C1CCC(=O)N1c1ccccc1-c1ccccc1 | -11

Screening results (PubChem BioAssay)
